The values below come from PubChem BioAssay (NCATS).

Assay [1] concerns the target Cytochrome P450 3A4 (Homo sapiens) (UniProt P08684). In words: qHTS Assay for Inhibitors and Substrates of Cytochrome P450 3A4 (AID 884; active = well fitted curve in the direction sought with a large enough effect; an effect the other way counts as inactive or inconclusive; also: % is scaled to controls: 0 for no effect and ±100 for the full control effect; nearly all actives have a fitted effect of over 50% in size). The essentials: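 Luminescent readout of luciferin produced by CYP3A4 (20 nM) dealkylation of Luciferin-PPXE, 25 uM (its KM). NADPH-driven reaction ran 60 min at RT after 10 min compound preincubation; data scaled to 57 uM ketoconazole as 100% inhibition.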

Assay [2] can be described thus: Confirmation and Secondary Assay for Modulators of Hemoglobin Beta Chain Splicing at IVS2 654 locus (AID 910; active = well fitted curve in the direction sought with a large enough effect; an effect the other way counts as inactive or inconclusive;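 also: HeLa cells stably carrying EGFP split by mutant beta-globin IVS2-654 intron; % of control where 0% means no effect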). The gist of the method:
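HeLa cells stably expressing EGFP interrupted by β-globin IVS2-654 intron, seeded overnight in Opti-MEM/2% FCS, then treated 2 days at 37 °C. Restored splicing read as total peak GFP intensity per well by laser scanning cytometry (488 nm excitation, 500–520 nm emission); 500 nM antisense PNA as control.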

Assay [3] in a line: Confirmation and Secondary Assay for Modulators of Hemoglobin Beta Chain Splicing at IVS2 705 locus (AID 930; active = well fitted curve in the direction sought with a large enough effect; an effect the other way counts as inactive or inconclusive;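 also: HeLa cells stably expressing the EGFP-705 splicing reporter; GFP fluorescence per well restored by corrected splicing of the IVS2-705 intron in EGFP; % of control where 0% means no effect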). The essentials:
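Assay measures total GFP intensity per well in HeLa EGFP-705 cells after 2 days with compound; mis-splicing normally truncates EGFP, so fluorescence indicates corrected splicing.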

Assay [4] in a line: qHTS Assay for Lipid Storage Modulators (AID 1519; calls by dose curve; as to activity change, negative = inhibition: % is scaled to controls: 0 for no effect and ±100 for the full control effect). To be noted: Drosophila S3 cells, BODIPY lipid droplet/cell ratio, laser cytometry, cells loaded with oleic acid; for activity change, negative = inhibition: at 57.5 µM (top of the series). The essentials: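 Cells seeded at 5,000 per well were treated with compounds over a concentration series and loaded with oleic acid (400 uM, as added). Lipid droplet fluorescence (488 nm excitation, 500-530 nm channel) was read by laser-scanning cytometry and normalized to 20 uM Triacsin C.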

The target in assay [5] is Cytochrome P450 3A4 (Homo sapiens) (UniProt P08684). The assay can be described thus: qHTS Assay for Activators of Cytochrome P450 3A4 (AID 885; active = well fitted curve in the direction sought with a large enough effect; an effect the other way counts as inactive or inconclusive; also: nearly all actives have a fitted effect of over 65% in size). The essentials:
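CYP3A4 activity: Luciferin-PPXE O-dealkylation, 25uM substrate, 200mM KPO4, RT throughout. Read-out is luciferase luminescence; higher values reflect activation.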

Assay [6] deals with ATP-dependent 6-phosphofructokinase (Trypanosoma brucei brucei) (UniProt O15648). In words: qHTS Assay to Find Inhibitors of T. brucei phosphofructokinase: hit validation (AID 492961; active = well fitted curve in the direction sought with a large enough effect; an effect the other way counts as inactive or inconclusive;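 also: luminescence reports ADP formed as PFK phosphorylates fructose-6-phosphate with ATP; % is scaled to controls: 0 for no effect and ±100 for the full control effect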). The essentials:
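Inhibition of parasite PFK is measured as reduced ADP formation, quantified via luciferase after ATP depletion. Assay used 0.1 mM ATP, 0.5 mM F6P, 1.25 nM enzyme, 45 min incubation.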

Assay [7] deals with Ubiquitin carboxyl-terminal hydrolase 1 (Homo sapiens) (UniProt O94782). The assay can be described thus: Inhibitors of USP1/UAF1: Pilot qHTS (AID 504865; active = well fitted curve in the direction sought with a large enough effect; an effect the other way counts as inactive or inconclusive;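 also: rhodamine fluorescence freed from ubiquitin-rhodamine substrate followed over time; top concentration of the series differs between compounds; % is scaled to controls: 0 for no effect and ±100 for the full control effect; nearly all actives have a fitted effect of over 35% in size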). The gist of the method: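 Deubiquitinase activity followed as kinetic rhodamine fluorescence release from 150 nM Ub-Rho. 1 nM USP1/UAF1 with compound, after 15 min room-temperature preincubation, in HEPES pH 7.8 buffer containing TCEP, EDTA, BSA and Tween-20.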

The target of assay [8] is Luciferin 4-monooxygenase (Photinus pyralis) (UniProt P08659). The assay can be described thus: Biochemical firefly luciferase enzyme assay for NPC (AID 624030; active = well fitted curve in the direction sought with a large enough effect; an effect the other way counts as inactive or inconclusive;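 also: purified P. pyralis luciferase at 10 nM with luciferin and ATP substrate; 0% = DMSO and -100% = full luciferase inhibition by PTC124 control; nearly all actives have a fitted effect of over 70% in size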). The gist of the method: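 Purified P. pyralis luciferase at 10 nM in 50 mM Tris Acetate (final), luminescence read within 5 minutes of enzyme addition to compounds. Activity normalised to PTC124 versus DMSO; concentration-response curves classed by r2, magnitude and activity.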

Assay [9] is described as follows: S16 Schwann cell viability assay (CellTiter-Glo assay) (AID 624031; active = well fitted curve in the direction sought with a large enough effect; an effect the other way counts as inactive or inconclusive;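 also: native untransfected S16 rat Schwann cells; cellular ATP luminescence as a viability measure; plate controls were DMSO-treated cells for no effect and cell-free wells for full effect; nearly all actives have a fitted effect of over 70% in size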). The gist of the method:
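Concentration-effect curves come from CellTiter-Glo luminescence of S16 rat Schwann cells after 24 h compound exposure. Each reading was normalized to DMSO wells (0%) and wells without cells, and curves were ranked by r2 and response magnitude.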

Assay [10] is described as follows: S16 Schwann cell PMP22 intronic element firefly luciferase assay (AID 624032; active = well fitted curve in the direction sought with a large enough effect; an effect the other way counts as inactive or inconclusive;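 also: plate controls were DMSO for no effect and PTC124 positive control mean for full effect; nearly all actives have a fitted effect of over 30% in size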). The gist of the method: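 Rat S16 Schwann cells stably carrying firefly luciferase driven by a PMP22 intronic element, in 10% FBS, treated 24 h at 37 C. ONE-Glo luminescence normalized to PTC124 control and DMSO (0%); curves classed by r2, magnitude and activity.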
Assay [11] is described as follows: S16 Schwann cell PMP22 intronic element beta-lactamase assay (AID 624044; calls by dose curve;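 also: 0% = DMSO and -100% = potassium clavulanate positive control; nearly all actives have a fitted effect of over 15% in size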). The essentials: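 Beta-lactamase reporter under a PMP22 intronic regulatory element in stable S16 rat Schwann cells; 24 h compound exposure. 460 nm blue signal normalized between DMSO (0%) and potassium clavulanate, with 535 nm FRET tracking viability; curves classed by r2 and response.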

A further assay concerns CP238. In words: qHTS profiling for inhibitors of Plasmodium falciparum proliferation (AID 504749; active = well fitted curve in the direction sought with a large enough effect; an effect the other way counts as inactive or inconclusive;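 also: 0% = DMSO vehicle and full inhibition = artemisinin control; nearly all actives have a fitted effect of over 60% in size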). To be noted: P. falciparum in erythrocytes, SYBR Green DNA, 72 h; series mostly up to 12.8 µM. The essentials: (§1)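 Each compound contacts P. falciparum-infected red blood cells for 72 h at 37 C; lysis buffer (Tris, EDTA, saponin, Triton X, SYBR Green I) is added and fluorescence measured next morning; values normalized to controls.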

The next assay has as its system CP286. The description is as above. To be noted: P. falciparum in erythrocytes, SYBR Green DNA, 72 h; series mostly up to 12.8 µM. The gist of the method:
as §1

In assay [12] the target is Cytochrome P450 2D6 (Homo sapiens) (UniProt P10635). In words: Cytochrome P450 family 2 subfamily D member 6 (CYP2D6) small molecule antagonists: luciferase biochemical (cell-free) qHTS assay (AID 1645840). Also: nearly all actives have a fitted effect of over 55% in size. Also: potency is read from the fitted curve at half-maximal effect. As to activity change, negative = inhibition: % is scaled to controls: 0 for no effect and ±100 for the full control effect. The gist of the method:
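P450-Glo CYP2D6 system: proluciferin substrate converted by enzyme to luciferin, read by luminescence proportional to activity. Enzyme-substrate mix with compound 10 min at room temperature, then NADPH regeneration 1 h before detection reagent.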

The target in assay [13] is Cytochrome P450 2C9 (Homo sapiens) (UniProt P11712). In words: Cytochrome P450 family 2 subfamily C member 9 (CYP2C9) small molecule antagonists: luciferase biochemical (cell-free) qHTS assay (AID 1645842). Also: nearly all actives have a fitted effect of over 55% in size. Also: potency is read from the fitted curve at half-maximal effect. As to activity change, negative = inhibition: % is scaled to controls: 0 for no effect and ±100 for the full control effect. The gist of the method:
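P450-Glo CYP2C9 system: proluciferin substrate with enzyme in mix containing 0.4% BSA, 10 min at room temperature, then NADPH regeneration solution added and incubated 1 h at 37C. Detection reagent stopped reaction; luminescence read after 20 min as RLU.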

The mark [14] stands for this setting: measured here: cell count channel max response.
The mark [15] stands for this setting: measured here: lipid channel max response.

Records with an inconclusive call do not appear. Calls of active or inactive are those of the source. Unless noted, calls follow the shape of the dose curve; as a rule, active = well fitted curve in the direction sought with a large enough effect in the repeat runs; inconclusive = weak or mixed curves; inactive = no such curve, though single readings can be large; an effect the other way counts as inactive or inconclusive.

Chain of Cytochrome P450 3A4 (Homo sapiens) (P08684 whole entry, looked up): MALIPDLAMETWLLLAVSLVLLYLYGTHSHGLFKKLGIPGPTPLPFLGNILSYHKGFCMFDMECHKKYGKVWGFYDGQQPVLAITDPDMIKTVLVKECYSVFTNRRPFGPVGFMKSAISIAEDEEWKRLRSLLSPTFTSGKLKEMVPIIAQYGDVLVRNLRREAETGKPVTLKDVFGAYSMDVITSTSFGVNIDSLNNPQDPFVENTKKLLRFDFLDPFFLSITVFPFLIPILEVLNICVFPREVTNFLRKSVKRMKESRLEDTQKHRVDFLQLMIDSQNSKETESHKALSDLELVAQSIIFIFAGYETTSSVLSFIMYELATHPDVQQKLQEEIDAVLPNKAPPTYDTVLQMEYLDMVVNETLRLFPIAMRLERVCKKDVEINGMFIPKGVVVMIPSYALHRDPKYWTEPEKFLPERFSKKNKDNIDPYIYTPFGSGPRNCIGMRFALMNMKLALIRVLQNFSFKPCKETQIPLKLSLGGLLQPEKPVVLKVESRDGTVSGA
Chain of Cytochrome P450 2C9 (Homo sapiens) (P11712 whole entry, looked up): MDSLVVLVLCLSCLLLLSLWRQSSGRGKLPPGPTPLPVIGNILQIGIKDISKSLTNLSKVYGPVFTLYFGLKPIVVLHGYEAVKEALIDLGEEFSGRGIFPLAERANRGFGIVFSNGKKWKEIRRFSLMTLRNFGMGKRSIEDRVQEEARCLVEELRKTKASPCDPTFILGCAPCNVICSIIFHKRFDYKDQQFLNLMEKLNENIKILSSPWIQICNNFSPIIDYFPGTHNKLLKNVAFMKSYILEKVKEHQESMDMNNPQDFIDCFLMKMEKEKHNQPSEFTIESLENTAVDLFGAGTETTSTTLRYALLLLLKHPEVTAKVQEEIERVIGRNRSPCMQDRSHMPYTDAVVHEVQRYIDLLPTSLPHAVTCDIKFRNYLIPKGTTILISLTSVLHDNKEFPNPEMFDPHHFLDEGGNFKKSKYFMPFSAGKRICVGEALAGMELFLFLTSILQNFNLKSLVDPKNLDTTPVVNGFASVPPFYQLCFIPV
Chain of Cytochrome P450 2D6 (Homo sapiens) (P10635 whole entry, looked up): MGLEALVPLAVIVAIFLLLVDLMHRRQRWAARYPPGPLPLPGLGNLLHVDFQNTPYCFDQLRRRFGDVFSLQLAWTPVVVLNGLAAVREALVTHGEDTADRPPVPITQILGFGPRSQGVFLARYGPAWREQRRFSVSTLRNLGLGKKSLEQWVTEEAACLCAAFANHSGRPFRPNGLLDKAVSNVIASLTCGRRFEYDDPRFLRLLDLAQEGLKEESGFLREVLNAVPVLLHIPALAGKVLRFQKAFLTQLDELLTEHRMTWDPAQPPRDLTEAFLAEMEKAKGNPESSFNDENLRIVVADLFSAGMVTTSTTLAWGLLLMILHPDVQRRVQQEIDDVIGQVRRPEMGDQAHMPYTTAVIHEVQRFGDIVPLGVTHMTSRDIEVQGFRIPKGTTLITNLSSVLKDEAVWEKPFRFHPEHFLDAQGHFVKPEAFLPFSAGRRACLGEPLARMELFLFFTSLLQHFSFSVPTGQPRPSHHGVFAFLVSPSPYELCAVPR
Chain of Ubiquitin carboxyl-terminal hydrolase 1 (Homo sapiens) (O94782 whole entry, looked up): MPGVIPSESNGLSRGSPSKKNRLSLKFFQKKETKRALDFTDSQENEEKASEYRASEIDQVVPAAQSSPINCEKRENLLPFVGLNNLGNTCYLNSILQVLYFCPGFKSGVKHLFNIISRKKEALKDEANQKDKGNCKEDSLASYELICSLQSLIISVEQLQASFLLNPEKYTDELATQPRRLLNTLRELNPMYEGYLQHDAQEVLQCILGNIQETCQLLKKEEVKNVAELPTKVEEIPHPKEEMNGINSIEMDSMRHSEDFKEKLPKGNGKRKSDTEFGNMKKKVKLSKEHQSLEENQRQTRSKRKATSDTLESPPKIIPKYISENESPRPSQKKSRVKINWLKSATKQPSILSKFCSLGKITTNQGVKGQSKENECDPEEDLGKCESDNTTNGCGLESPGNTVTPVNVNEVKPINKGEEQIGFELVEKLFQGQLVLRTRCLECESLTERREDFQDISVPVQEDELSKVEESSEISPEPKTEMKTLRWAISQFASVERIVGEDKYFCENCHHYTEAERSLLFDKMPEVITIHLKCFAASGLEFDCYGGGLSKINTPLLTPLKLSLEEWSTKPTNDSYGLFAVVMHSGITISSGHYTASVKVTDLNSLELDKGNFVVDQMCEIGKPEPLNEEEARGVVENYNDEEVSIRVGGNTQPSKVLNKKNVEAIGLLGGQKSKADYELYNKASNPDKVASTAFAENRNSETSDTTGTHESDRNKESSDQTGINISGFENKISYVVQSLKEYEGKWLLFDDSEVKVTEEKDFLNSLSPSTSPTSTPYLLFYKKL
Chain of ATP-dependent 6-phosphofructokinase (Trypanosoma brucei brucei) (O15648 whole entry, looked up): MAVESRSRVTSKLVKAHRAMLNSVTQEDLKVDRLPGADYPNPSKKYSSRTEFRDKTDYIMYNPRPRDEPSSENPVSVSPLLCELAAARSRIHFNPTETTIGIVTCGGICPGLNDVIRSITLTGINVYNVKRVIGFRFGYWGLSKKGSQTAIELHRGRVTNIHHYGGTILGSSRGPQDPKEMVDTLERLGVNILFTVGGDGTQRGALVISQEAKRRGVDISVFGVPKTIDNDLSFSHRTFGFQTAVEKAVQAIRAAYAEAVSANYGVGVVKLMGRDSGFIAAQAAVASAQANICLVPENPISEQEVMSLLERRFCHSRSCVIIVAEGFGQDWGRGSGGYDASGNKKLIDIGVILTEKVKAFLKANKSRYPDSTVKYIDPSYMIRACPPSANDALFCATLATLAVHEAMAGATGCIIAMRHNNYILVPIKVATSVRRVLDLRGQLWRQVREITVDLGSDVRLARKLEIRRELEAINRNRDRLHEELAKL
Chain of Luciferin 4-monooxygenase (Photinus pyralis) (P08659 whole entry, looked up): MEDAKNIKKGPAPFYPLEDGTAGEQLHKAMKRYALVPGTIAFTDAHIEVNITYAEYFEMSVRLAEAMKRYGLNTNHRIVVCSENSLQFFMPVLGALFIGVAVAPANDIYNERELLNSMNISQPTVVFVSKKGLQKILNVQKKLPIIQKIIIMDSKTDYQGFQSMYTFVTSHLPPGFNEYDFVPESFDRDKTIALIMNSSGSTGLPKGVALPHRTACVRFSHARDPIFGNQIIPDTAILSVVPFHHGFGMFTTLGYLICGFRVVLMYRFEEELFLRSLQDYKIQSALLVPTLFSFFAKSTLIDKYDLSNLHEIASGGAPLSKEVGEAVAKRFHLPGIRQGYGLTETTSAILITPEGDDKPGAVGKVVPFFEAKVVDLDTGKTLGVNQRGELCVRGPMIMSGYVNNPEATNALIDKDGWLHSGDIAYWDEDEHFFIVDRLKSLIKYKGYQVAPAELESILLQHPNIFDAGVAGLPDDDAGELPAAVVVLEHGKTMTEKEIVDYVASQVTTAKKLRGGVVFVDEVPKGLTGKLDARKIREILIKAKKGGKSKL

For the compound `CC(C)C(C)/C=C/C(C)C1CCC2C3=CC=C4CC(O)CCC4(C)C3CCC21C` (centres undefined), the Potency entry in assay [1], in assay [2] and in [3] was “inactive” in each case. In addition, the activity change, negative = inhibition in assay [4] is 4.22% (inactive). The max response in assay [4] (setting [14]) was 8.27%; in [4] (setting [15]), 15.2%.
In the case of `CC(C)=CC1C(CO)C1(C)C` (centres undefined), the Potency result in [1], in assay [2] and in assay [3] was “inactive” in each case. Further, in assay [4], the activity change, negative = inhibition is 4.52% (inactive). Further, the results for the max response in [4] (setting [14]) and in assay [4] (setting [15]) were 11.9% and 18.1%, respectively.
For `O=C(O)CN(CC(=O)O)Cc1cc2c(-c3ccccc3C(=O)O)c3cc(CN(CC(=O)O)CC(=O)O)c(=O)cc-3oc2cc1O`, the Potency result in assay [5], in assay [2], in assay [3], in [7], in assay [8] and in assay [10] was “inactive” each time. In addition, the Potency result (in assay [11]; with CP238; in the assay with CP286) was “inactive” each time. The compound was classed as inactive in [6] and in assay [9].
Regarding `Cc1ccc(C)c(N2CCN(C(=O)C3CCN(S(=O)(=O)c4ccc5[nH]c(=O)oc5c4)CC3)CC2)c1`, the Potency entry in [12] is “inactive”. Moreover, the Potency in assay [13] was 2.13 µM (active).
In the case of `CCc1ccc(-n2c(SCc3ccccc3F)nc3[nH]ncc3c2=O)cc1`, the results for the Potency in assay [12] and in assay [13] were 12 µM (active) and 4.77 µM (active), respectively.
With `C=Cc1ccc(Cn2c(SCC(=O)N3CCN(c4ccc(F)cc4)CC3)nc3ccccc32)cc1`, the Potency entry in assay [12] is “inactive”. In addition, the Potency in assay [13] was 3.38 µM (active).
Turning to `CC(C)c1ccc(-n2ncc3c(=O)n(CC(=O)Nc4cc(F)ccc4Cl)cnc32)cc1`, the Potency entry in [12] was “inactive”. The Potency in assay [13] is 3.79 µM (active).
Turning to `CCOC(=O)c1cnc2ccc(OC)cc2c1NCCc1ccc(OC)c(OC)c1`, the Potency is 2.39 µM (active) in assay [12] and 0.849 µM (active) in [13].
In the case of `COc1ccc(-n2nc3c(N4CCCC(C(=O)NCCc5ccccc5C)C4)nnc(C)c3c2C)cc1` (centres undefined), the Potency is 2.68 µM (active) in assay [12] and 0.674 µM (active) in assay [13].
For the compound `Cc1ccc(S(=O)(=O)N2CCc3cc(C(=O)Nc4ccc(C(F)(F)F)cc4)ccc32)cc1`, the Potency result in assay [12] was “inactive”. Moreover, the Potency in [13] is 1.51 µM (active).
As to `Cc1ccc(C)c(NC(=O)Cn2cc(C(=O)c3ccco3)c3ccccc32)c1`, the Potency in assay [12] was 0.425 µM (active). The Potency result in assay [13] was “inactive”.
On to `CCOc1ccc(CNC(=O)Cn2c(=O)c3cccn3c3ccc(F)cc32)cc1OC`, for which the Potency result in assay [12] and in assay [13] was “inactive” in each case.
With `Cc1ccc(C)c(NC(=O)C2CCN(S(=O)(=O)c3c(C)noc3/C=C/c3cccs3)CC2)c1`, the Potency in assay [12] was 2.39 µM (active); in assay [13], 0.849 µM (active).
On to `CCOC(=O)c1ccc(N2C(=O)c3n[nH]c(-c4ccco4)c3C2c2ccc(C)cc2)cc1` (centres undefined), for which the Potency result in assay [12] is “inactive”. In assay [13], the Potency was 2.39 µM (active).
As to `COc1ccc(NC(=O)C2CCCN(c3nnc(C)c4c(C)n(-c5ccccc5)nc34)C2)cc1Cl` (centres undefined), the figures for the Potency in [12] and in [13] were 16.9 µM (active) and 5.35 µM (active), respectively.
Regarding `Cc1cccc(NC(=O)CSc2nc3ccccc3c3nc(CCn4cncc4C)nn23)c1`, the Potency in assay [12] was 3.01 µM (active); in assay [13], 1.51 µM (active).
